According to the supplement of paper PMC10849652:
The full data set covers some 7,900 targets. This sample favours those with a hit. About 0.6% of all pairs of compound and target were hits. A number with no mark means an inactive call.

Assays:
Assay in all cases: log2 fold change, soluble protein after heating vs DMSO (PISA); higher = thermal stabilisation; K562 cells, 10 uM, 30 min; active = over 0.2 and 3.5 SD of the protein, either way, in both replicates (recomputed)
[1] = compound: CC1=C(C=C(C=C1)NC(=O)C2=CC(=CC=C2)C(C)(C)C#N)NC3=CC4=C(C=C3)N=CN(C4=O)C
How it was run: (§1)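 K562 cells at 2×10^6 cells/mL were exposed to 10 μM compound for 30 min, then aliquots were heated for 3 min across 48°C-58°C, pooled, and extracted in PBS containing 0.5% NP-40 at 4°C. The supernatant after 21,000xg for 90 min was taken as soluble protein and measured by TMTpro 16plex LC-MS/MS with channel sums equalised. Thermal stability is reported relative to control samples, with values from duplicates. Fold changes are given on a log2 scale.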

[2] = compound: CC1=C(C=C(C=C1)NC(=O)C2=CC(=CC=C2)N(C)C)NC(=O)C3=CC=C(C=C3)O
How it was run: as §1

[3] = compound: CC1=CC=C(C=C1)SC2=C3C=C(SC3=CN=C2)C(=O)N
How it was run: as §1

[4] = compound: CC1=NC(=CC=C1)C2=C(N=C(N2)C(C)(C)C)C3=CC4=NC=CN=C4C=C3
How it was run: as §1

Nexturastat A = compound: CCCCN(Cc1ccc(C(=O)NO)cc1)C(=O)Nc1ccccc1 [Nexturastat A]
How it was run: as §1

vemurafenib = compound: CCCS(=O)(=O)Nc1ccc(F)c(C(=O)c2c[nH]c3ncc(-c4ccc(Cl)cc4)cc23)c1F [vemurafenib]
How it was run: as §1

[5] = compound: CCCS(=O)(=O)Nc1ccc(F)c(C(=O)c2c[nH]c3ncc(Cl)cc23)c1F
How it was run: as §1

[6] = compound: CCCc1cc(C)[nH]c(=O)c1CNC(=O)c1cc(-c2ccnc(N3CCN(C)CC3)c2)cc2c1cnn2C(C)C
How it was run: as §1

givinostat = compound: CCN(CC)Cc1ccc2cc(COC(=O)Nc3ccc(C(=O)NO)cc3)ccc2c1 [givinostat]
How it was run: as §1

barasertib = compound: CCN(CCCOc1ccc2c(Nc3cc(CC(=O)Nc4cccc(F)c4)[nH]n3)ncnc2c1)CCOP(=O)(O)O [barasertib]
How it was run: as §1

UniProt Q04446, sequence (Q04446 whole entry, looked up): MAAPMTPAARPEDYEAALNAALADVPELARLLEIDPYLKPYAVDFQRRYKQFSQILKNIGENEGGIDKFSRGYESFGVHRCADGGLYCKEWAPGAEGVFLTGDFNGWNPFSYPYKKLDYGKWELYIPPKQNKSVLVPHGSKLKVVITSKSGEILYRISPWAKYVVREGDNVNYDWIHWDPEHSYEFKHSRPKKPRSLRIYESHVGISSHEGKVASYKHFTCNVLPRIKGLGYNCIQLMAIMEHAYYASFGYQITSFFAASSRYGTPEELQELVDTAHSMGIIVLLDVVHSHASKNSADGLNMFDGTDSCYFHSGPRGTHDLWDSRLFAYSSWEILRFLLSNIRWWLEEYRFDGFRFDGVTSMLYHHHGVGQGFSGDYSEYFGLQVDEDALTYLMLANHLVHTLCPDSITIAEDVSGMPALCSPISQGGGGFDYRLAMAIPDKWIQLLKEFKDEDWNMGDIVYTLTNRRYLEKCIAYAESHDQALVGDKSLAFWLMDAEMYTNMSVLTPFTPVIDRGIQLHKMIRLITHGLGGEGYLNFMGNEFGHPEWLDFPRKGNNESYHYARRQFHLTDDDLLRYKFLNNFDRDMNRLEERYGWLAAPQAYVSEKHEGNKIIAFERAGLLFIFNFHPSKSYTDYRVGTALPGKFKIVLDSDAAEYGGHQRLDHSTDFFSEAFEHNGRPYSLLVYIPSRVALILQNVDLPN
UniProt I6L899, sequence (I6L899 whole entry, looked up): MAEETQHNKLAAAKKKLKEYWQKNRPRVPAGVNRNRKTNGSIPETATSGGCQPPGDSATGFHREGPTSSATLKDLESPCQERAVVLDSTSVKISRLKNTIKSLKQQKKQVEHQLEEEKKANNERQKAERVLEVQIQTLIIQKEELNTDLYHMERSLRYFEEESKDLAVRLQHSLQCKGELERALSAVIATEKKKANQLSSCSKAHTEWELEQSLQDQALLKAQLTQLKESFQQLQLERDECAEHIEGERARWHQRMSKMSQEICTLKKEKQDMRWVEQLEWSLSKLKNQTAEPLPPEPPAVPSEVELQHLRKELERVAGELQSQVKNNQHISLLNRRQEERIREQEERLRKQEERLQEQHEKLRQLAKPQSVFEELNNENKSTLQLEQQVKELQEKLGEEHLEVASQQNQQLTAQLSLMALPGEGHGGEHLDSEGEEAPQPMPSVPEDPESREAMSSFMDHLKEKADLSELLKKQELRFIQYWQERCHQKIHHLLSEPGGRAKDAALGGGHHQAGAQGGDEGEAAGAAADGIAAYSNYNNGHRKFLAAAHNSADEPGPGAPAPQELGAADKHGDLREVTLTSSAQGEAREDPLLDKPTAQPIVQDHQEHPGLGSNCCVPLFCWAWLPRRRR
UniProt O14893, sequence (O14893 whole entry, looked up): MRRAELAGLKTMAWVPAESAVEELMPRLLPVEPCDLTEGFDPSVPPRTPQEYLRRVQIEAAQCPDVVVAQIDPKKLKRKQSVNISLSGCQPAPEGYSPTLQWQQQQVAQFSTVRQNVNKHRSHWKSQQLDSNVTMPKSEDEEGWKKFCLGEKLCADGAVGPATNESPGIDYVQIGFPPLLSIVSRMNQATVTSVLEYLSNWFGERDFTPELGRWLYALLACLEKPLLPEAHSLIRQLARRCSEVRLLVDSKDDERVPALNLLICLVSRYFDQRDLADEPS
UniProt P30711, sequence (P30711 whole entry, looked up): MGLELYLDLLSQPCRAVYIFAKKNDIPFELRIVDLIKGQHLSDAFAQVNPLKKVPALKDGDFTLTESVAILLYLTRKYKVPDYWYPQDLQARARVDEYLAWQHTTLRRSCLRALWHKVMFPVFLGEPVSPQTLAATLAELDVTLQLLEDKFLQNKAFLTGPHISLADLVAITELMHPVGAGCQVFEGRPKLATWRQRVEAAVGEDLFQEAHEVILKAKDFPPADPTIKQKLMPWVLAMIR
UniProt Q14687, sequence (Q14687 whole entry, looked up): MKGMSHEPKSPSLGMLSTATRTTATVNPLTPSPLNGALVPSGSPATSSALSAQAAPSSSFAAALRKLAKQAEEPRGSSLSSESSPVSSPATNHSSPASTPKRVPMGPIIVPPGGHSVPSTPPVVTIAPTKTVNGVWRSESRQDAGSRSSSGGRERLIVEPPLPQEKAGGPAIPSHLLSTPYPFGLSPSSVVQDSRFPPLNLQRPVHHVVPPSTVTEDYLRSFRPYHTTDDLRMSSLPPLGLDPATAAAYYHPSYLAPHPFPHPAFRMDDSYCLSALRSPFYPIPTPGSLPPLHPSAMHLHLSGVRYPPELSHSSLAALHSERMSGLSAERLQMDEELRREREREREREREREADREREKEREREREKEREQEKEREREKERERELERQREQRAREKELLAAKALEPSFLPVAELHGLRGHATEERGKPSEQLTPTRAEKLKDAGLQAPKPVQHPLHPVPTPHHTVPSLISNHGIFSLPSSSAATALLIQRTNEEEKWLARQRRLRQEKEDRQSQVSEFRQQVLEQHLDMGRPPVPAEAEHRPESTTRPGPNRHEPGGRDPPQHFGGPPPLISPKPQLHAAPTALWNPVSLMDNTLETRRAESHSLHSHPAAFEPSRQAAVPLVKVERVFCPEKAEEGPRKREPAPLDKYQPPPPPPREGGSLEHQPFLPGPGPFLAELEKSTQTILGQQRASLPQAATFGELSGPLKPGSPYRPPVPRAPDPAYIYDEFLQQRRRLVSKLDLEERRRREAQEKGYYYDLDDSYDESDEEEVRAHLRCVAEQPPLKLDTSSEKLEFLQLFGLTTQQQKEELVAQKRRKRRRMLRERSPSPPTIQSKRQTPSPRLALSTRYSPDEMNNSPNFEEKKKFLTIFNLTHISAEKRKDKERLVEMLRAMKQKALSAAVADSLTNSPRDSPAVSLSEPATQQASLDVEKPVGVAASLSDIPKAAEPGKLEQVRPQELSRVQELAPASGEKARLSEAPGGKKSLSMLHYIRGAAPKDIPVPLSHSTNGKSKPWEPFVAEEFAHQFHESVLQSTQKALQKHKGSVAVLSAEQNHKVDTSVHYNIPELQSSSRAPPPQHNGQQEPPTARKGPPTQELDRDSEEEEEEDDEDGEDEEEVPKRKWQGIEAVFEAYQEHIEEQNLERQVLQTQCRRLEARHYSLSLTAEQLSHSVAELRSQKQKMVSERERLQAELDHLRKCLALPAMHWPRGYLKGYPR
UniProt Q96SL8, sequence (Q96SL8 whole entry, looked up): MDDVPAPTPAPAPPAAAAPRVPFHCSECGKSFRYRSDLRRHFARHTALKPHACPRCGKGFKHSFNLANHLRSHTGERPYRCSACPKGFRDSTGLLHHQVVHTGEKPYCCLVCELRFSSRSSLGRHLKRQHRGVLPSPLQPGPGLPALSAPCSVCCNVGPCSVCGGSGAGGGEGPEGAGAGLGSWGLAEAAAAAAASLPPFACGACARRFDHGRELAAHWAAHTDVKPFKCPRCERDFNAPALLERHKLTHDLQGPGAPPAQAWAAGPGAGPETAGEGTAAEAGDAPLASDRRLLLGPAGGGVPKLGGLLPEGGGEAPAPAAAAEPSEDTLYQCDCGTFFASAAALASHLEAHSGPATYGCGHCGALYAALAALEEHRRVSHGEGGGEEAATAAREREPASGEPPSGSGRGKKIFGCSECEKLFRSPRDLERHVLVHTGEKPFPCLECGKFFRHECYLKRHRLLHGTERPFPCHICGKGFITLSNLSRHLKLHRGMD
UniProt P54652, sequence (P54652 whole entry, looked up): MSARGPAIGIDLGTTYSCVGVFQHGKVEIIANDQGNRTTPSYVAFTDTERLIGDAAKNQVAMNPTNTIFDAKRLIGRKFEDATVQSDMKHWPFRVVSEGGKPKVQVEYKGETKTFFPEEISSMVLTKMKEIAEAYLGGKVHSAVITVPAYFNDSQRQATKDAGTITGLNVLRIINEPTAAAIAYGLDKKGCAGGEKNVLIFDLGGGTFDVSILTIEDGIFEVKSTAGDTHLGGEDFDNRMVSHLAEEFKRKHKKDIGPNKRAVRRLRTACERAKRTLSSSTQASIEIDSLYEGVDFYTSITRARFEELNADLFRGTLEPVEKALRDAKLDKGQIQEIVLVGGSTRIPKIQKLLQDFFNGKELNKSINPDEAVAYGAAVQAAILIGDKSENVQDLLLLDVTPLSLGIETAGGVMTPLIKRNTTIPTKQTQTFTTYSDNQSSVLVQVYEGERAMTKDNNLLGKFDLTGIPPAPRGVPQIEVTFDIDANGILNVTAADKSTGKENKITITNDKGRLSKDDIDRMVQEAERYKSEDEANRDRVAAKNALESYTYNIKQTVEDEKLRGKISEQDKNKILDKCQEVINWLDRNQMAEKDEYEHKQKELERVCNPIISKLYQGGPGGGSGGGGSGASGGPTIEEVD
UniProt Q70Z53, sequence (Q70Z53 whole entry, looked up): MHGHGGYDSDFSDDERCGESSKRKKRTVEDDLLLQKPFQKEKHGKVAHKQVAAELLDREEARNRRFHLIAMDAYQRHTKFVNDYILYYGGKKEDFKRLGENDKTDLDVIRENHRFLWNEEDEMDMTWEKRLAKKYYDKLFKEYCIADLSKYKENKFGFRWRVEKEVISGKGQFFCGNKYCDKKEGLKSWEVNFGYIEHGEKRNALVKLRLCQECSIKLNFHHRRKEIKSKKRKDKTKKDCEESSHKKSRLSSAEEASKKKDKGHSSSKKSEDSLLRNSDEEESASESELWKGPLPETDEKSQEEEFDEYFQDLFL
UniProt P50213, sequence (P50213 whole entry, looked up): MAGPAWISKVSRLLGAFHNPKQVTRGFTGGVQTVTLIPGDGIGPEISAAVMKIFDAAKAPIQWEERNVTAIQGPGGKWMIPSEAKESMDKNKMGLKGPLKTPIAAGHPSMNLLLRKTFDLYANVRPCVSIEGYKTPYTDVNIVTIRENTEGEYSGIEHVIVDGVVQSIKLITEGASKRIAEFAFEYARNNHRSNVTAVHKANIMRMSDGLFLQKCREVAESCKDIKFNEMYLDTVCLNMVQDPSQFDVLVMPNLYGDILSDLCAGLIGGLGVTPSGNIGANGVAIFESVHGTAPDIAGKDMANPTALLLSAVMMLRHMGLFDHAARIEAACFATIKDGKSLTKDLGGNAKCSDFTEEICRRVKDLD

Target	log2 fold change [1]	log2 fold change [2]	log2 fold change [3]	log2 fold change [4]	log2 fold change (Nexturastat A)	log2 fold change (vemurafenib)	log2 fold change [5]	log2 fold change [6]	log2 fold change (givinostat)	log2 fold change (barasertib)
FKBP4 (UniProt Q02790)	0.032	-0.037	0.015	0.045	-0.027	0.032	0.06	-0.009	0.012	0.013
HDAC1 (UniProt Q13547)	-0.11	-0.039	0.051	0.034	1.45 (active)	0.051	0.14	-0.118	–	0.024
GID4 (UniProt Q8IVV7)	0.028	0.003	-0.07	–	0.058	-0.181	-0.271 (active)	-0.035	-0.03	-0.1
GNL3 (UniProt Q9BVP2)	0.002	–	–	–	0.491 (active)	-0.12	–	-0.307	–	0.079
FAT2 (UniProt Q9NYQ8)	–	-0.035	-0.113	-0.114	0.456	-0.002	0.009	-0.333	0.119	0.069
GSTT1 (UniProt P30711)	–	-0.004	0.011	0.101	-0.062	0.064	-0.063	0.081	0.009	-0.018
GPD1 (UniProt P21695)	0.011	-0.046	0.021	–	0.653 (active)	0.02	-0.042	-0.34	0.514	0.062
FIZ1 (UniProt Q96SL8)	-0.164	–	–	-0.047	0.102	0.13	–	-0.022	–	–
GOLGA6B (UniProt A6NDN3)	-0.035	–	–	0.033	-0.099	0.882 (active)	–	-0.113	0.002	0.011
GBE1 (UniProt Q04446)	–	0.08	0.128	0.014	0	0.162	0.065	0.005	0.038	0.109
FASTKD1 (UniProt Q53R41)	-0.066	-0.138	–	0.017	0.013	0.065	–	–	0.156	0.096
H3-3A (UniProt P84243)	-0.205	–	0.078	–	–	0.149	0.102	0.118	0.267	0.101
IGF2 isoform 3 (UniProt P01344)	–	–	–	0.136	–	0.073	–	–	-0.148	–
GEMIN2 (UniProt O14893)	-0.073	0.033	0	-0.002	0.243	-0.028	-0.023	0.029	–	0.078
FUT8 (UniProt Q9BYC5)	-0.05	-0.047	–	0.037	0.064	-0.417	–	0.048	-0.048	-0.014
FGG (UniProt P02679)	–	0.067	-0.093	–	–	–	-0.214	–	–	–
HSPA2 (UniProt P54652)	-0.109	0.046	–	-0.039	–	–	–	0.057	0.13	-0.004
GSE1 (UniProt Q14687)	–	0.071	–	–	–	-0.13	–	–	–	0.232
HBZ, A0A494C057	–	–	–	–	–	–	–	0.051	0.109	0.013

Target	log2 fold change [1]	log2 fold change [2]	log2 fold change [3]	log2 fold change [4]	log2 fold change (Nexturastat A)	log2 fold change (vemurafenib)	log2 fold change [5]	log2 fold change [6]	log2 fold change (givinostat)	log2 fold change (barasertib)
FMR1 (UniProt Q06787)	-0.023	0.036	-0.066	-0.163	–	–	-0.094	-0.068	-0.203	–
FUNDC1 (UniProt Q8IVP5)	0.007	–	0.118	–	–	–	-0.013	-0.285	–	0.052
HS1BP3 (UniProt Q53T59)	0.023	-0.045	-0.109	-0.046	0.052	0.132	0.021	–	0.111	0.047
HNRNPUL1 (UniProt M0R247)	-0.059	–	-0.148	-0.075	–	–	-0.15	–	0.001	–
GREB1 (UniProt Q4ZG55)	-0.003	–	–	-0.338	0.755 (active)	0.047	–	–	0.294	–
IFNGR1 (UniProt P15260)	-0.246	0.048	-0.056	–	0.743 (active)	-0.124	-0.181	-0.174	0.281	0.028
FBXO9 (UniProt Q9UK97)	–	0.009	0.064	-0.025	–	0	0.061	0.052	0.111	0.117
GOLGA8R (UniProt I6L899)	–	-0.037	0.041	-0.205	–	0.06	-0.086	–	0.223	0.048
HAUS4 (UniProt Q9H6D7)	-0.143	0.003	0.084	–	-0.061	-0.049	0.012	-0.269	0.08	-0.16
HSPA8 (UniProt E9PN89)	-0.158	–	-0.261	-0.144	-0.019	-0.276	-0.507	-0.689	0.182	0.03
FRA10AC1 isoform 3 (UniProt Q70Z53)	-0.068	–	0.04	0.041	-0.096	0.104	0.001	-0.001	0.052	-0.002
HDAC10 (UniProt Q969S8)	–	0.027	-0.001	–	–	0.231	0.046	0.056	0.153	-0.117
GBA2 (UniProt Q9HCG7)	-0.079	–	-0.043	0	0.051	0	-0.032	-0.076	-0.02	0.008
GTPBP6 (UniProt O43824)	0.038	0.014	–	-0.042	-0.037	0.015	–	0.006	-0.062	-0.015
GTF3A (UniProt Q92664)	0.074	–	0.09	0.125	-0.054	-0.075	0.078	-0.035	-0.048	-0.053
IDH3A isoform 2 (UniProt P50213)	–	–	–	-0.083	–	–	–	–	0.175	-0.012
GPNMB (UniProt Q14956)	–	–	–	–	1.64 (active)	–	–	–	0.671	–
HNRNPK isoform 3 (UniProt P61978)	-0.015	0.027	–	0.066	0.085	-0.066	–	-0.067	0.062	-0.136
